Experimental data: ChEMBL document CHEMBL4513216, “Probing the Open Global Health Chemical Diversity Library for Multistage-Active Starting Points for Next-Generation Antimalarials” (ACS Infect Dis, 2020)
Out of some 69,000 compounds screened, about 8,600 (12%) showed an effect of 50% or more. What follows is part of a selection rich in strong results, with near analogues and random picks from the rest.

What follows are compounds tested on Plasmodium berghei (assay: Screen against P. berghei liver stage (PbLuc), transformed with Luciferase, at 10uM). Conditions: tested at 10 uM.
Assay type: functional, HepG2

| Compound | INHIBITION |
| --- | --- |
| Cc1cnn(CC2CCCN2C(=O)CCc2c(C)nc(C)[nH]c2=O)c1 (stereo not drawn) | -37.7% |
| CN(C)c1cncc(C2CCCN(c3cnccn3)C2)n1 (stereo not drawn) | 17.77% |
| COc1ccc(-n2ncc(C(C)NC3CCSCC3)c2C)cc1 (stereo not drawn) | 53.8% |
| CN(C)c1cc(C(=O)N2CCCN(c3cccnn3)CC2)ccn1 | 38.7% |
| CN(CC1CC1)c1ccc2ccc(C(=O)NCCc3ccccc3)cn12 | 38.3% |
| O=C(CN1CCCC1c1noc(C2CC2)n1)N1CCc2ccccc21 (stereo not drawn) | 7.08% |
| CCn1cc(NC(=O)C2CCN(CC(=O)NC(C)(C)CC)CC2)cn1 | 10% |
| CCC1=N[C@@]2(CC[C@@H]3CN(CC4CC4)C[C@@H]32)C(=O)N1C | 24.5% |
| CC(C)NC(=O)Nc1nc2c(s1)CN(C(=O)NCc1cccs1)CC2 | 46.4% |
| COc1cc(CN2CCC(O)(c3ccc(C)cn3)CC2)cc(Cl)c1OC | 51.3% |
| CN(Cc1nc(C2CC2)no1)C(=O)CN1CC(c2ccccc2)CC1=O (stereo not drawn) | 3.96% |
| CC(=O)N1CCC(NC(=O)c2ccccc2-n2cnnn2)CC1 | 35.9% |
| CN1CCCC(c2cccc(Cc3ccccc3Cl)n2)C1 (stereo not drawn) | 51.7% |
| CC(C)(C)OC(=O)NCCNC(=O)c1ccc2cc[nH]c2c1 | -16% |
| NCCN1CCC(c2nnc(Cn3ccnc3)n2C2CC2)CC1 | 62.3% |
| COc1ccc(C2=NOC(CO)C2)cc1 (stereo not drawn) | 35.8% |
| Cc1ccc(-c2ncc(C(=O)NCCNC(=O)C3CC3)s2)c(C)c1 | -91.8% |
| Cc1cnn(CC(C)NCc2cccnc2)c1 (stereo not drawn) | -3% |
| Cc1nc(C2CCCN(C(=O)c3cnn(C4CCCCC4)c3)C2)no1 (stereo not drawn) | -25.9% |
| CCN1CCCC(O)(c2nc(C)c(CCOc3ccc(F)cc3)s2)CC1 (stereo not drawn) | 59.3% |
| CCN(CC)[C@@H]1CN(Cc2ccc(C)o2)[C@@H]2CCCO[C@H]12 | 63.1% |
| CN(C)S(=O)(=O)N1CCCC(c2cccc(Cc3ccc(F)cc3)n2)C1 (stereo not drawn) | 96% |

| Compound | INHIBITION |
| --- | --- |
| CC(C)(C)Cc1noc2ncc(C(=O)N3CCSCC3)cc12 | 37.7% |
| COCCC(=O)N1CCCC(CCc2ccc(F)c(F)c2)C1 (stereo not drawn) | 4.97% |
| COCCN1CC2(CCOCC2)c2cc(NC(=O)C3CC=CC3)ccc21 | 76.5% |
| Cc1nc(C)c2c(n1)CCN(Cc1ccco1)CC2 | -53.2% |
| CC1(C)[C@H](Cc2cc(CO)on2)C[C@@H]1N(CC1CC1)CC1CC1 | 27.2% |
| Cc1cnc2[nH]c(C(F)(F)F)c(CN3CCOCC3)c2c1 | -0.232% |
| OC(CN1CCN(Cc2cc(F)cc(F)c2)CC1)C1CC1 (stereo not drawn) | 5.85% |
| Cc1ccc(C(=O)N2CCN(CCCSCC#N)CC2)o1 | 0.139% |
| CCO[C@@H]1CN(S(=O)(=O)c2cn(C)cn2)[C@@H]2CCCO[C@@H]21 | 2.79% |
| Cc1cc(C)c(S(=O)(=O)Nc2c(C)nc(N(C)C)nc2C)cc1C | 4.12% |
| Cc1nc[nH]c1-c1nc2cc(S(=O)(=O)N3CCCC3)ccc2n1C | 4.71% |
| COc1ccc2c(C)c(C(=O)NCCCc3csc(N)n3)oc2c1 | 43.6% |
| O=C(NCC1CC1)[C@@H]1C[C@@H]2CCN(Cc3ccoc3)C[C@@H]2O1 | -10.3% |
| N[C@H]1CN(C(=O)CCC(F)(F)F)C[C@@H]1c1ccccc1 | 36.5% |
| Cn1nccc1C1CCN(CC(=O)NCC2CC2)CC1 | 70.8% |
| Cc1nn(C)c2cn(C(C)C(=O)NCc3ccc(F)cc3)nc12 (stereo not drawn) | 19.3% |
| COCCCNC(=O)Cc1nc(-c2ccncc2)n[nH]1 | 77.7% |
| CCc1nc(CN2CCN(c3ncnc4cc(F)ccc34)CC2)no1 | 91.8% |
| Cc1noc(C(C)C)c1C(=O)NCc1cccc(CN(C)C)c1 | 51.1% |
| O=C(c1cccnc1)N1CCN2C[C@H](Oc3cncnc3)C[C@H]2C1 | 55.5% |
| Cc1cnn(C2CCCN(C(=O)c3cc(-c4ccccc4C)n[nH]3)C2)c1 (stereo not drawn) | 32% |
| CC(=O)N1CCCC2(CN(Cc3ccc(C)s3)CCO2)C1 (stereo not drawn) | -46.8% |

| Compound | INHIBITION |
| --- | --- |
| CC(=O)N(Cc1ncc(C(C)C)o1)C1CCN(Cc2cc(C)no2)C1 (stereo not drawn) | 13.95% |
| O=C1CCOC[C@]2(CN(Cc3ccccc3)C[C@H]2c2ccccc2F)N1 | 23.9% |
| CC(C)c1nccn1C1CCCN(C(=O)CN(C)C2CC2)C1 (stereo not drawn) | 19.6% |
| O=C(CN1CCN(CC(O)C2CC2)CC1)NCc1ccccc1 (stereo not drawn) | -24.6% |
| COc1c(C2CCCN2C(=O)c2cccc(C)n2)c(C)nn1C (stereo not drawn) | 1.78% |
| Cn1nc2c(cc1=O)CN(CC(=O)Nc1nccs1)CC2 | 13.3% |
| O=C(O)C1(Cc2cccc(-c3ccc(F)cc3)c2)CCOCC1 | -22.6% |
| CCN1CC[C@]2(CN(Cc3nccs3)C[C@H]2c2ccccc2)C1=O | 13.7% |
| COc1ccccc1CN1CCC(O)(Cn2ccc3ncccc32)CC1 | 14.7% |
| COc1cccc(F)c1-c1c[nH]c(C)n1 | 11.8% |
| COC(=O)c1cccc(C(=O)N2CCN(c3cc(C)ccc3C)CC2)n1 | -19.4% |
| Cn1ncc2c(NCCOc3ccc(F)cc3)nc(C3CCCC3)nc21 | 77.1% |
| Cc1cc(OCC(=O)N2CCCC(c3nccs3)C2)no1 (stereo not drawn) | -19.6% |
| O=C(c1nc2sccn2c1-c1ncc[nH]1)N1CCCCC1 | 50.2% |
| COCC(=O)N1CC[C@@H](OCC2CC2)[C@@H]1Cc1cccnc1 | -31.4% |
| CCOCC1CN(C(=O)N2CCCC2)Cc2cnn(C)c21 (stereo not drawn) | 21.4% |
| Cc1nc(-c2cccs2)ccc1C(=O)N1CCN(CCO)CC1 | 27.6% |
| c1csc(CN2CCCn3cnc(CN4CCCC4)c3C2)c1 | 41.6% |
| CCOCC1CN(C(=O)c2cnccn2)Cc2cnn(CC3CC3)c21 (stereo not drawn) | 6.6% |
| CCn1ccnc1CN(C)C(C(=O)O)c1ccc(C(C)(C)C#N)cc1 (stereo not drawn) | 42.8% |
| O=C(Cc1ccon1)NC1CCCN(c2ccccc2F)C1=O (stereo not drawn) | 9.72% |
| COCCO[C@H]1CCN(Cc2cnn(C)c2)[C@H]1Cc1cccnc1 | 9.51% |

| Compound | INHIBITION |
| --- | --- |
| CNc1snc(C)c1C(=O)N1CCCC(n2nc(C)cc2C)C1 (stereo not drawn) | 32.8% |
| CCCS(=O)(=O)N1CCCC(CCC(=O)N(C)CCc2ccccn2)C1 (stereo not drawn) | 27.6% |
| CCCn1nc2c(cc1=O)CN(c1ncnc3ccsc13)CC2 | 91.9% |
| CC(=O)NCc1nccnc1C1CCN(C(=O)c2cc[nH]n2)CC1 | -19.7% |
| O=C(Nc1ccc2c(ccn2CCN2CCOCC2)c1)c1ccncc1 | -35.8% |
| Cc1cccc(CN2CCCC(c3nccs3)C2)n1 (stereo not drawn) | 43.6% |
| NC(=O)NC(=O)CCN1CCCC1c1nc(C2CCCCC2)co1 (stereo not drawn) | -5.33% |
| Cn1cc(CN2CCCC23CCN(C(=O)c2ccsc2)CC3)cn1 | -16.1% |
| Cc1cc(CN2CCOC(C)(C(=O)N3CCOCC3)C2)no1 (stereo not drawn) | 0.301% |
| Cc1nc(CN2CCC3(CC2)NC(=O)CC3c2ccncc2)cs1 (stereo not drawn) | 45.7% |
| CCc1cnc(N2CCCC(CCC(N)=O)C2)nc1 (stereo not drawn) | 17.9% |
| c1csc(CN2C[C@@H](n3cccn3)[C@H]3OCCC[C@H]32)c1 | -2.41% |
| O=C(NCc1cccs1)c1[nH]nc2c1CS(=O)(=O)CC2 | -22.3% |
| Cc1nc(CN2C[C@@H]3CN(C(=O)NC(C)C)C[C@@H]3C2=O)cs1 | 11.3% |
| c1coc(-c2nc(CNC3CCC4(CCNCC4)CC3)no2)c1 | 33.1% |
| Cc1cccc(N(C)S(=O)(=O)c2cc(C(=O)O)cs2)c1 | 22.3% |
| O=C(COc1ccccc1)NS(=O)(=O)Cc1ccccc1 | 11.8% |
| CC(C)(C)NC(=O)C1(Cc2ccccc2-c2ccncc2)CCOCC1 | 17.1% |
| CN1CCC(Cc2noc(CC3CC3)n2)CC1 | 48.8% |
| Cc1noc(C)c1CCC(=O)NCCc1cccs1 | -1.99% |
| Cc1ccc(C(=O)N2CCN(C)C3(CCC(=O)N(C)CC3)C2)c(F)c1 (stereo not drawn) | 15.8% |
| Cc1ccc(N2CC[C@H]3OCC[C@@]3(C(=O)N3CCCC3)C2)nn1 | 40.1% |

| Compound | INHIBITION |
| --- | --- |
| COc1ccccc1C1(NCc2c(C)nc3c(C)cccn23)CCCC1 | 49% |
| CSc1ccccc1CN1CCn2nc(CNC(C)=O)cc2C1 | 55.4% |
| Cc1nn(C)cc1-c1nn2c(C(F)(F)F)nnc2s1 | -15.2% |
| c1cnnc(N2CCCC2CNCc2nc(-c3ccco3)no2)c1 (stereo not drawn) | 30.42% |
| Cc1ccccc1N1CCCN(C(=O)CCc2nncn2C)CC1 | 49.3% |
| O=C(O)[C@@H]1OCC(=O)N(Cc2cccc(Cl)c2)[C@@H]1c1ccccc1 | -25.3% |
| Cc1csc(N2CCN(CC(=O)NC3CCOCC3)CC2C)n1 (stereo not drawn) | 45.6% |
| CC(C)c1sc(Cl)nc1C(=O)N1CCN(c2ccccc2)CC1 | -1.23% |
| c1coc(CN2C[C@@H]3CCCO[C@@H]3[C@H](N3CCCC3)C2)c1 | 24.5% |
| NC(=O)C1CCN(C(=O)c2cccc(OCc3cscn3)c2)CC1 | 17.8% |
| CN1CCN(Cc2cnc3n2CCN(C(=O)c2ccccn2)C3)CC1 | 40.4% |
| O=C(Nc1nc2c(s1)CNCC2)NC1CCCC1 | 44.5% |
| COc1cc2ncn(Cc3ncc[nH]3)c(=O)c2cc1OC | 64.1% |
| CN1CC(=O)N(c2ccccc2)CC12CCN(CCO)C2 (stereo not drawn) | 41.3% |
| Cc1cccc(C(=O)Nc2c(C(N)=O)n[nH]c2C)c1C | -41.9% |
| CC(C)(C)c1nc(NS(=O)(=O)c2ccc(F)cc2)no1 | 51.6% |
| O=C(NCc1cccnc1)C1CC(=O)N(CC2CC2)C1 (stereo not drawn) | 37% |
| c1ccc(O[C@@H]2CC[C@H]3[C@H]2OCCN3CC2CCOCC2)nc1 | 56.1% |
| Cc1ccc(C(=O)NCc2cc(F)ccc2N2CCCN(C)CC2)o1 | 42.1% |
| Cc1nn(C)c(C)c1C1CCCN1CC(=O)Nc1cc(C(C)C)no1 (stereo not drawn) | -1.14% |
